For some of these results: Entries with a potency or affinity are not part of this list.

One assay in a line: polyglutamine-triggered caspase-3 activation inhibitors, cell-based (AID 1583). The conditions noted are these: polyglutamine-induced caspase-3 activation, cell assay; stronger effect = higher value;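 tested at 10 µM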.
For `C[C@@H]1CC[C@H]2[C@@H](C)C(=O)O[C@@H]3OC4(C)CC[C@@H]1[C@]32OO4`, the inhibition worked out at 18.8%.

Turning to `COc1ccc2c(c1)[C@]13CCCC[C@H]1[C@H](C2)N(C)CC3`, the inhibition was -11.5%.

In the case of `CC(=O)C1=C(O)C2C3c4c[nH]c5cccc(c45)CC3C(C)(C)N2C1=O` (stereo not drawn), the inhibition was -21.2%.

In the case of `O=C1CC2OCC=C3CN4CC[C@]56c7ccccc7N1C5[C@H]2[C@H]3CC46` (stereo partly drawn), the inhibition is -12.5%.

`C=C1C2CC[C@H]3[C@]4(C)C[C@H](OC5OC(CO)C(OS(=O)(=O)O)C(OS(=O)(=O)O)C5OC(=O)CC(C)C)C[C@@H](C(=O)O)[C@H]4CC[C@]3(C2)[C@H]1O` (stereo partly drawn): the inhibition stood at 13.1%.

For the molecule `CCC(C)C(=O)O[C@H]1[C@H](O)C2C(CN3CC(C)CCC3[C@@]2(C)O)C2C[C@]34O[C@]5(O)C(OC(=O)C(C)(O)C(C)O)CC[C@@]3(C)C5C(OC(C)=O)[C@@H](OC(C)=O)C4[C@@]21O` (stereo partly drawn), the inhibition worked out at 19.1%.

For `C/C=C(\C)C(=O)O[C@H]1C[C@@H](OC(C)=O)[C@@]2(C(=O)OC)CO[C@@H]3C2[C@]12CO[C@](O)(C(=O)OC)[C@H]2[C@](C)(C12O[C@@]1(C)[C@H]1C[C@@H]2OC2OC=C[C@@]21O)[C@@H]3O` (stereo partly drawn), the inhibition is 0.47%.

`COc1ccc2c(c1OC)C(=O)O[C@H]2[C@H]1c2cc3c(cc2CCN1C)OCO3`: the inhibition was -1.71%.

Another assay can be described thus: suppressors of polyQ aggregation in yeast, 75Q-TubU reporter (AID 1593). The settings on record: Yeast 75Q polyglutamine aggregation reporter.
Molecule `C[C@@H]1CC[C@H]2[C@@H](C)C(=O)O[C@@H]3OC4(C)CC[C@@H]1[C@]32OO4` returned a score of 0.49.

Consider `CO[C@H]1[C@H](O)[C@H](O[C@H]2CC[C@]3(C)C4CC[C@]5(C)C(C6=CC(=O)OC6)CC[C@]5(O)C4CC[C@@H]3C2)O[C@@H](C)[C@@H]1O` (stereo partly drawn), for which the score was found to be 1.23.

For `COc1ccc2c(c1)[C@]13CCCC[C@H]1[C@H](C2)N(C)CC3`, the score was determined as 1.32.

In turn, `CC(=O)C1=C(O)C2C3c4c[nH]c5cccc(c45)CC3C(C)(C)N2C1=O` (stereo not drawn) had a score of -0.21.

For the molecule `O=C1CC2OCC=C3CN4CC[C@]56c7ccccc7N1C5[C@H]2[C@H]3CC46` (stereo partly drawn), the score is 1.28.

In the case of `C=C1C2CC[C@H]3[C@]4(C)C[C@H](OC5OC(CO)C(OS(=O)(=O)O)C(OS(=O)(=O)O)C5OC(=O)CC(C)C)C[C@@H](C(=O)O)[C@H]4CC[C@]3(C2)[C@H]1O` (stereo partly drawn), the score was 1.67.

`C[C@H]1O[C@@H](O[C@H]2[C@@H](O)C[C@H](O[C@H]3[C@@H](O)C[C@H](O[C@H]4CC[C@]5(C)C6CC[C@]7(C)[C@@H](C8=CC(=O)OC8)CC[C@]7(O)C6CC[C@@H]5C4)O[C@@H]3C)O[C@@H]2C)C[C@H](O)[C@@H]1O` (stereo partly drawn) came in with a score of 1.05.

Molecule `CCC(C)C(=O)O[C@H]1[C@H](O)C2C(CN3CC(C)CCC3[C@@]2(C)O)C2C[C@]34O[C@]5(O)C(OC(=O)C(C)(O)C(C)O)CC[C@@]3(C)C5C(OC(C)=O)[C@@H](OC(C)=O)C4[C@@]21O` (stereo partly drawn) showed a score of 1.45.

Molecule `C/C=C(\C)C(=O)O[C@H]1C[C@@H](OC(C)=O)[C@@]2(C(=O)OC)CO[C@@H]3C2[C@]12CO[C@](O)(C(=O)OC)[C@H]2[C@](C)(C12O[C@@]1(C)[C@H]1C[C@@H]2OC2OC=C[C@@]21O)[C@@H]3O` (stereo partly drawn) came in with a score of 1.31.

On to `COc1ccc2c(c1OC)C(=O)O[C@H]2[C@H]1c2cc3c(cc2CCN1C)OCO3`, for which the score was 1.46.

The nature of a further assay: rescue of polyQ-huntingtin neuronal dysfunction in worms, whole organism, C. elegans mechanosensory neurons, N-terminal huntingtin (AID 1599). The settings on record: touch response, stronger effect = higher value.
With `C[C@@H]1CC[C@H]2[C@@H](C)C(=O)O[C@@H]3OC4(C)CC[C@@H]1[C@]32OO4`, the rescue above control was found to be 21.4.

As for `CO[C@H]1[C@H](O)[C@H](O[C@H]2CC[C@]3(C)C4CC[C@]5(C)C(C6=CC(=O)OC6)CC[C@]5(O)C4CC[C@@H]3C2)O[C@@H](C)[C@@H]1O` (stereo partly drawn), the rescue above control was -1.89.

As for `COc1ccc2c(c1)[C@]13CCCC[C@H]1[C@H](C2)N(C)CC3`, the rescue above control was -2.69.

`CC(=O)C1=C(O)C2C3c4c[nH]c5cccc(c45)CC3C(C)(C)N2C1=O` (stereo not drawn) had a rescue above control of 9.72.

As for `O=C1CC2OCC=C3CN4CC[C@]56c7ccccc7N1C5[C@H]2[C@H]3CC46` (stereo partly drawn), the rescue above control was -0.21.

Turning to `C=C1C2CC[C@H]3[C@]4(C)C[C@H](OC5OC(CO)C(OS(=O)(=O)O)C(OS(=O)(=O)O)C5OC(=O)CC(C)C)C[C@@H](C(=O)O)[C@H]4CC[C@]3(C2)[C@H]1O` (stereo partly drawn), the rescue above control was -8.48.

Molecule `C[C@H]1O[C@@H](O[C@H]2[C@@H](O)C[C@H](O[C@H]3[C@@H](O)C[C@H](O[C@H]4CC[C@]5(C)C6CC[C@]7(C)[C@@H](C8=CC(=O)OC8)CC[C@]7(O)C6CC[C@@H]5C4)O[C@@H]3C)O[C@@H]2C)C[C@H](O)[C@@H]1O` (stereo partly drawn) showed a rescue above control of -1.72.

For the molecule `CCC(C)C(=O)O[C@H]1[C@H](O)C2C(CN3CC(C)CCC3[C@@]2(C)O)C2C[C@]34O[C@]5(O)C(OC(=O)C(C)(O)C(C)O)CC[C@@]3(C)C5C(OC(C)=O)[C@@H](OC(C)=O)C4[C@@]21O` (stereo partly drawn), the rescue above control was -3.98.

In the case of `C/C=C(\C)C(=O)O[C@H]1C[C@@H](OC(C)=O)[C@@]2(C(=O)OC)CO[C@@H]3C2[C@]12CO[C@](O)(C(=O)OC)[C@H]2[C@](C)(C12O[C@@]1(C)[C@H]1C[C@@H]2OC2OC=C[C@@]21O)[C@@H]3O` (stereo partly drawn), the rescue above control is 3.11.

As to `COc1ccc2c(c1OC)C(=O)O[C@H]2[C@H]1c2cc3c(cc2CCN1C)OCO3`, the rescue above control is -6.7.

The inhibition is the relative decrease from the control value, in per cent.
